# In PubChem BioAssay (NCATS):
# Inconclusive results are not listed. A call without a number means that no potency is given here. A number with no mark means an inactive call. Calls of active or inactive are those of the source. Calls follow the shape of the dose curve; as a rule, active = well fitted cell-killing curve with a large enough effect; inconclusive = small, poorly fitted or top-dose-only effect, or effect the other way; inactive = flat fitted curve, though single readings scatter.
# Key:
# Assay in all cases: Primary qHTS to identify gynecologic anti-cancer compounds using libraries of approved drugs and bioactive compounds (AID 1345084); also: nearly all actives have a fitted effect of over 55% in size
# [1] = tested on: C33A; conditions: Gynecologic cancer cell panel viability, ATPlite luminescence, 48 h; series mostly up to 57.5 µM
# Procedure, shortened: (§1)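 Five-point cytotoxicity, 48 h drug exposure at 37 C, 5% CO2, on cells seeded 16 h beforehand. ATP content read by ATPlite luminescence.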
# [2] = tested on: CAOV3; conditions: Gynecologic cancer cell panel viability, ATPlite luminescence, 48 h; series mostly up to 57.5 µM
# Procedure, shortened: as §1
# [3] = tested on: CASKI; conditions: Gynecologic cancer cell panel viability, ATPlite luminescence, 48 h; series mostly up to 57.5 µM
# Procedure, shortened: as §1
# [4] = tested on: HeLa; conditions: Gynecologic cancer cell panel viability, ATPlite luminescence, 48 h; series mostly up to 57.5 µM
# Procedure, shortened: as §1
# [5] = tested on: Hek293T; conditions: Gynecologic cancer cell panel viability, ATPlite luminescence, 48 h, control line for the selectivity index; series mostly up to 57.5 µM
# Procedure, shortened: as §1
# [6] = tested on: JEG-3; conditions: Gynecologic cancer cell panel viability, ATPlite luminescence, 48 h; series mostly up to 57.5 µM
# Procedure, shortened: as §1
# [7] = tested on: OV90; conditions: Gynecologic cancer cell panel viability, ATPlite luminescence, 48 h; series mostly up to 57.5 µM
# Procedure, shortened: as §1
# [8] = tested on: SKOV3; conditions: Gynecologic cancer cell panel viability, ATPlite luminescence, 48 h; series mostly up to 57.5 µM
# Procedure, shortened: as §1
# [9] = tested on: Tov-21-G; conditions: Gynecologic cancer cell panel viability, ATPlite luminescence, 48 h; series mostly up to 57.5 µM
# Procedure, shortened: as §1
# [10] = tested on: Tov112D; conditions: Gynecologic cancer cell panel viability, ATPlite luminescence, 48 h; series mostly up to 57.5 µM
# Procedure, shortened: as §1
# [11] = tested on: Es-2; conditions: Gynecologic cancer cell panel viability, ATPlite luminescence, 48 h; series mostly up to 57.5 µM
# Procedure, shortened: as §1
# [12] = tested on: PA-1; conditions: Gynecologic cancer cell panel viability, ATPlite luminescence, 48 h; series mostly up to 57.5 µM
# Procedure, shortened: as §1
# Potency is read from the fitted curve at half-maximal effect.
structure (smiles),measurement,setting,value
C[C@@H]1O[C@@H](O[C@H]2[C@H](OC(=O)[C@]34CCC(C)(C)C[C@H]3C3=CCC5[C@@]6(C)C[C@H](O)[C@H](O[C@@H]7O[C@H](C(=O)O)[C@@H](O)[C@H](O)[C@H]7O)[C@@](C)(CO)C6[C@H](O)C[C@@]5(C)[C@]3(C)C[C@H]4O)O[C@@H](CO)[C@@H]2O)[C@H](O)[C@H](O)[C@H]1O[C@@H]1OC[C@@H](O)[C@H](O[C@H]2OC[C@](O)(CO)[C@H]2O)[C@H]1O (stereo not given in full),"activity change, negative = cytotoxicity",[1],-18.2% [at 6.55 µM]
same,"activity change, negative = cytotoxicity",[2],-15.4% [at 6.55 µM]
same,"activity change, negative = cytotoxicity",[3],-0.268% [at 6.55 µM]
same,"activity change, negative = cytotoxicity",[4],-1.36% [at 6.55 µM]
same,"activity change, negative = cytotoxicity",[5],-4.09% [at 6.55 µM]
same,"activity change, negative = cytotoxicity",[6],-17.4% [at 6.55 µM]
same,"activity change, negative = cytotoxicity",[7],-4.96% [at 6.55 µM]
same,"activity change, negative = cytotoxicity",[8],-5.43% [at 6.55 µM]
same,"activity change, negative = cytotoxicity",[9],-13.8% [at 6.55 µM]
same,"activity change, negative = cytotoxicity",[10],-1.13% [at 6.55 µM]
C=C(C)Cn1c(SCC(=O)c2cccs2)nc2sc3c(c2c1=O)CCCC3,Potency,[1],inactive
same,Potency,[2],inactive
same,Potency,[3],inactive
same,Potency,[11],inactive
same,Potency,[7],inactive
same,Potency,[8],inactive
same,Potency,[10],inactive
CN(c1ccc(NC(=O)Nc2ccccc2)cc1)S(=O)(=O)c1cnn(-c2ccc(F)cc2)c1,Potency,[1],inactive
same,Potency,[2],inactive
same,Potency,[3],inactive
same,Potency,[11],inactive
same,Potency,[6],inactive
same,Potency,[7],inactive
same,Potency,[12],inactive
same,Potency,[9],inactive
same,Potency,[10],inactive
CC[C@@H](C)[C@@H]1OC2(C=C[C@H]1C)C[C@@H]1C[C@H](C/C=C(\C)[C@H](O[C@H]3C[C@H](OC)[C@H](O[C@H]4C[C@H](OC)[C@H](NC(C)=O)[C@H](C)O4)[C@H](C)O3)[C@H](C)/C=C/C=C3\CO[C@H]4[C@H](O)C(C)=C[C@@H](C(=O)O1)[C@@]34O)O2 (stereo not given in full),Potency,[1],inactive
same,Potency,[2],inactive
same,Potency,[3],inactive
same,Potency,[11],inactive
same,Potency,[7],inactive
same,Potency,[9],inactive
same,Potency,[10],inactive
C=C1CC2[C@@]3(C)C=CC(=O)C(C)(C)C3=C(O)C(=O)[C@@]2(C)C2(C(=O)OC)C(=O)C(C)OC(=O)[C@@]12C (stereo not given in full),Potency,[1],inactive
same,Potency,[2],inactive
same,Potency,[3],inactive
same,Potency,[11],inactive
same,Potency,[6],inactive
same,Potency,[9],inactive
same,Potency,[10],inactive
C=C1C(=O)O[C@@H]2C[C@H](C)[C@@H]3CC(=O)[C@H](O)[C@@]3(C)C[C@H]12,Potency,[1],inactive
same,Potency,[2],inactive
same,Potency,[3],inactive
same,Potency,[4],inactive
same,Potency,[5],inactive
same,Potency,[6],inactive
same,Potency,[7],inactive
same,Potency,[12],25.1 µM (active)
same,Potency,[8],inactive
same,Potency,[10],inactive
COc1ccccc1-c1ccc(-c2cn(C(=O)N3CCCCC3Cc3ccccc3)nn2)cc1 (stereo not given),Potency,[1],inactive
same,Potency,[2],inactive
same,Potency,[3],inactive
same,Potency,[11],inactive
same,Potency,[6],inactive
same,Potency,[8],inactive
same,Potency,[9],inactive
same,Potency,[10],inactive
O=C(CNC(=O)c1cccc(C(F)(F)F)c1)N[C@@H]1CCN(Cc2ccc(Cl)cc2)C1,Potency,[1],inactive
same,Potency,[2],inactive
same,Potency,[3],inactive
same,Potency,[4],inactive
same,Potency,[5],inactive
same,Potency,[6],inactive
same,Potency,[7],inactive
same,Potency,[12],inactive
same,Potency,[9],inactive
same,Potency,[10],inactive
C=C1C(=O)OC2/C=C(\C)CC/C=C(\C=O)C(OC)C(OC(=O)C(C)CC)C12 (stereo not given),Potency,[1],inactive
same,Potency,[2],inactive
same,Potency,[3],inactive
same,Potency,[4],inactive
same,Potency,[6],inactive
same,Potency,[7],inactive
same,Potency,[12],inactive
same,Potency,[8],inactive
same,Potency,[10],inactive
CC(=O)O[C@H]1[C@@]2(O)C[C@H](C)[C@H](OC(=O)c3ccccc3)[C@@H]2[C@@H](OC(=O)CO)[C@]2(OC(C)=O)C[C@H]3C(=O)C(C)(C)C[C@@H]3[C@@]1(C)[C@H]2OC(C)=O,Potency,[1],inactive
same,Potency,[2],inactive
same,Potency,[3],inactive
same,Potency,[4],inactive
same,Potency,[5],inactive
same,Potency,[6],inactive
same,Potency,[7],inactive
same,Potency,[12],inactive
same,Potency,[8],inactive
same,Potency,[9],inactive
same,Potency,[10],inactive
C=C1C(=O)O[C@@H]2/C=C(/C)[C@@H](OC(C)=O)C/C=C(\C)C[C@@H](OC(=O)/C(=C/CO)CO)[C@@H]12,Potency,[1],inactive
same,Potency,[2],inactive
same,Potency,[3],inactive
same,Potency,[4],inactive
same,Potency,[6],inactive
same,Potency,[7],inactive
same,Potency,[12],inactive
same,Potency,[8],inactive
same,Potency,[10],inactive
Nc1nc(Cl)nc2c1ncn2C1OC(CO)C(O)C1F (stereo not given),Potency,[1],inactive
same,Potency,[2],0.631 µM (active)
same,Potency,[3],3.98 µM (active)
same,Potency,[4],inactive
same,Potency,[7],inactive
same,Potency,[12],3.55 µM (active)
same,Potency,[10],0.398 µM (active)
Fc1ccc(-c2nc(-c3c(F)cccc3F)[nH]c2-c2ccncc2)cc1,Potency,[1],inactive
same,Potency,[2],inactive
same,Potency,[3],inactive
same,Potency,[11],inactive
same,Potency,[5],inactive
same,Potency,[12],inactive
same,Potency,[9],inactive
same,Potency,[10],inactive
O=S(=O)(c1ccccc1)N(CC(F)(F)F)c1ccc(C(O)(C(F)(F)F)C(F)(F)F)cc1,Potency,[1],inactive
same,Potency,[2],inactive
same,Potency,[3],inactive
same,Potency,[4],inactive
same,Potency,[5],inactive
same,Potency,[6],inactive
same,Potency,[7],inactive
same,Potency,[12],inactive
same,Potency,[8],inactive
same,Potency,[9],inactive
same,Potency,[10],inactive
CCc1cnc(N2CCC(c3nc(COc4ccc(-n5cnnn5)cc4)cs3)CC2)nc1,Potency,[1],inactive
same,Potency,[2],inactive
same,Potency,[3],inactive
same,Potency,[4],inactive
same,Potency,[6],inactive
same,Potency,[7],inactive
same,Potency,[12],inactive
same,Potency,[9],inactive
same,Potency,[10],inactive
c1ccc(-c2ccc(CNc3nc(-c4ccccn4)nnc3-c3ccccc3)cc2)cc1,Potency,[1],12.6 µM (active)
same,Potency,[2],8.91 µM (active)
same,Potency,[3],11.2 µM (active)
same,Potency,[11],17.8 µM (active)
same,Potency,[6],inactive
same,Potency,[7],7.08 µM (active)
same,Potency,[8],12.6 µM (active)
same,Potency,[10],11.2 µM (active)
Nc1ncnc2c1c(-c1ccc(Cl)cc1)nn2-c1cccc(-c2cnnn2Cc2cccc(-c3ccccc3)c2)c1,Potency,[1],inactive
same,Potency,[2],inactive
same,Potency,[3],inactive
same,Potency,[4],inactive
same,Potency,[5],inactive
same,Potency,[6],inactive
same,Potency,[7],inactive
same,Potency,[8],inactive
same,Potency,[9],inactive
same,Potency,[10],inactive
